This note sets out measurements from PubChem BioAssay AID1347147 (National Center for Advancing Translational Sciences (NCATS), 2019).

Inconclusive results are not listed. Where a call stands in place of a potency, no number is given. The source made the active and inactive calls. Calls come from the whole dose curve; as a rule, active = well fitted inhibition curve with a large enough effect; inconclusive = small, poorly fitted or top-dose-only effect; inactive = no such curve, though single readings can be large or run the other way.
Potency is the fitted concentration of half-maximal effect.

N-terminal Xaa-Pro-Lys N-methyltransferase 1 (Homo sapiens), sequence (Q9BV86 whole entry, looked up): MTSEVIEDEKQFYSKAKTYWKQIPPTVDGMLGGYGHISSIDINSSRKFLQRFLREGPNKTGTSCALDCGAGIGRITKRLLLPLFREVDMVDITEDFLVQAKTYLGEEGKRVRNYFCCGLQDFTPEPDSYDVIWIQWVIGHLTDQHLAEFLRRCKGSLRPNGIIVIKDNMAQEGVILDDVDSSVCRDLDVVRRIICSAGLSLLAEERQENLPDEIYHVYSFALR

This experiment addresses N-terminal Xaa-Pro-Lys N-methyltransferase 1 (Homo sapiens) (UniProt Q9BV86). Kind of experiment: qHTS Assay for Inhibitors of N-terminal methyltransferase 1 (NTMT1): MTaseGlo Confirmatory Screen, Round 2. The following applies: NTMT1 enzyme, MTase-Glo SAH luminescence; series mostly up to 57.4 µM. From the text:
Assay Submitter (PI): Rong Huang Ph.D, Purdue University, West Lafayette, IN 47907
The N-terminal methytransferase 1 is the first methyltransferase that methylates protein alpha-N-amines and plays an important role in regulating cell mitosis, chromatin interactions and DNA repair. It is observed to be over-expressed in various cancer patient tissues like malignant melanoma and colorectal cancer tissues. Knockdown of NTMT1 in cancer cells causes cell mitotic defects and enhances sensitivity to DNA damaging chemotherapeutics. […] These critical cellular processes in which NTMT1 is implicated, coupled with emerging links to cellular dysfunction, strengthen the inference that NTMT1 is a compelling novel anticancer target. Progress have been made in understanding the molecular properties of NTMT1 and the biological consequences of protein alpha-N-terminal methylation, but there are no specific small molecule probes available for NTMT1 to fully characterize its MTase activity. To address this unmet need, a panel of assay is created and established to enable quantitative high-throughput screening (qHTS) for novel, potent, and selective small molecule NTMT1 inhibitors. Two orthogonal qHTS that use different reagents (ThioGlo vs. MTaseGlo) are developed for primary robotic screening against the NCATS chemical library of more than 400,000 small molecules. Identified inhibitors are reacquired, validated, and further characterized.
MTaseGlo Assay is a luminescence screen that measure the activity of methyltransferases based on the reaction product S-adenosyl homocysteine (SAH). The substrate SAM is converted to SAH upon enzyme activation. MTase-Glo reagent and detection solution convert SAH to ATP and measure the light from the luciferase reaction.
Early Translation Branch (ETB)
National Center for Advancing Translational Sciences (NCATS)
National Institute of Health (NIH)
NTMT1 enzyme, substrate SPKRIA, control peptide RCC1-6 is provided by the Huang laboratory.
In brief, 3 µL of enzyme mixture (final concentrations of 125 nM and 100 µM for NTMT1 and SAM, respectively) into all wells of a 1,536-well solid-bottom white plate (Greiner Bio One, Monroe, NC). 23 nL of DMSO or Ac-RCC1-10 (final concentration range 234 nM to 143 microM) was transferred via Wako Pin-tool (Wako Automation, Richmond, VA) and incubated (RT) for ~15 minutes. Next, 1 µL of substrate (final concentration 1 µM) or buffer was dispensed, and the reaction proceeded for 30 minutes (RT, protected from light) followed by a 1 microL addition of [5X] MTase-Glo Reagent(R). Samples were incubated (RT, protected from light) for 30 minutes to allow for SAH to be converted to ADP, followed by a 5 microL addition of [1X] MTase-Glo Detection Solution(R) to allow for ADP to be converted to ATP, which was then detected with a luciferase reaction. Samples were centrifuged for 15 seconds at 1,000 RPM's, followed by a RT incubation for 30 minutes. Plates were then read using Luminescence optics on a ViewLux detector. Data were normalized to no-enzyme (0% activity) and no-inhibitor (DMSO; 100%) controls, and the resulting percent inhibition data were fitted to a 4-parameter Hill equation using Graphpad Prism.
A general note: Quantitative high-throughput screening tests each substance at several concentrations.
Turning to `OC[C@H]1O[C@@H](n2cnc3c(NCc4ccco4)ncnc32)[C@H](O)[C@@H]1O`, the Potency entry was “inactive”.
On to `OC[C@H]1O[C@H](n2cnc3c(N[C@H]4CCC[C@@H]4O)ncnc32)[C@H](O)[C@@H]1O`, for which the Potency entry was “inactive”.
Turning to `O=Nc1ccc2oc(=O)ccc2c1`, the Potency result was “inactive”.
`C=CCN1CCc2c(cc(O)c(O)c2Cl)C(c2ccccc2)C1` (stereo not given): the Potency entry is “inactive”.
With `N#C/C(=C\c1ccc(O)c(O)c1)C(=O)Nc1ccccc1` the entry was “inactive”.
With `CN(C)CCCN1c2ccccc2Sc2ccccc21` the entry was “inactive”; with `CCN(CC)C(=S)SSC(=S)N(CC)CC`, “inactive”.
Regarding `CN1CCN(CCCN2c3ccccc3Sc3ccc(Cl)cc32)CC1`, the Potency result was “inactive”.
For `COc1cccc(OC)c1OCCNCC1CSc2ccccc2O1` (stereo not given), the Potency entry was “inactive”.
As to `CCN1CCC[C@H]1CNC(=O)c1cc(S(N)(=O)=O)ccc1OC`, the Potency result is “inactive”.
As to `O=c1ccc2ccc(O)c(O)c2o1`, the Potency entry is “inactive”.
Take `Nc1ncnc2c1ncn2[C@@H]1O[C@H](COP(=O)(O)OP(=O)(O)OC[C@H]2OC(O)[C@H](O)[C@@H]2O)[C@@H](O)[C@H]1O` (stereo not given in full): the Potency result is “inactive”.
With `O=C1Nc2ccc(I)cc2/C1=C/c1cc(Br)c(O)c(Br)c1` the figure was 8.91 µM (active).
Take `COc1cc2c(NC3CCN(CC4CCCCC4)CC3)nc(N3CCCCC3)nc2cc1OCCCN1CCCCC1`: the Potency result is “inactive”.
With `Nc1[nH]c(=O)nc2c1ncn2C1OC(CO)C(O)C1O` (stereo not given) the entry was “inactive”.
In the case of `C[C@H](Cc1ccc(O)c(O)c1)[C@@H](C)Cc1ccc(O)c(O)c1`, the Potency is 15.8 µM (active).
Regarding `O=c1c(O)c(-c2ccc(O)c(O)c2)oc2cc(O)cc(O)c12`, the Potency result is “inactive”.
As to `Oc1ccc(C2CNCc3sccc32)cc1O` (stereo not given), the Potency entry is “inactive”.
Turning to `OCC1OC(n2cnc3c(NCc4ccco4)ncnc32)C(O)C1O` (stereo not given), the Potency entry is “inactive”.
With `O=C(N[C@@H](Cc1ccccc1)C(=O)CCl)OCc1ccccc1` the entry was “inactive”.
For the compound `O=[N+]([O-])c1ccc(-c2nc(-c3ccc(F)cc3)c(-c3ccncc3)[nH]2)cc1`, the Potency result is “inactive”.
With `CC(C)=CCNc1ncnc2c1ncn2[C@@H]1O[C@H](CO)[C@@H](O)[C@H]1O` the entry was “inactive”; with `Cc1cc(C)c(/C=C2\C(=O)Nc3ccccc32)[nH]1`, “inactive”.
For `Cc1ccccc1CNc1ncnc2c1ncn2[C@@H]1O[C@H](CO)[C@@H](O)[C@H]1O`, the Potency entry was “inactive”.
On to `N[C@@H](Cc1ccc(O)c(O)c1)C(=O)O`, for which the Potency result was “inactive”.
`CSc1nc(N)c2ncn([C@@H]3O[C@H](COP(=O)(O)OP(=O)(O)O)C(O)[C@H]3O)c2n1` (stereo not given in full): the Potency is 20 µM (active).
As to `CCC(CC)n1ccc2c(C(=O)NCc3c(C)cc(C)[nH]c3=O)cc(C#N)cc21`, the Potency result was “inactive”.
With `N.N.N.N.N.N.N.N.N.N.N.N.N.N.O.O.[Ru+4].[Ru+5].[Ru+5]`, the Potency was 31.6 µM (active).
`Brc1c(Br)c(Br)c2[nH]cnc2c1Br`: the Potency result was “inactive”.
For `Cc1ccc(S(=O)(=O)/C=C/C#N)cc1`, the Potency result is “inactive”.
On to `N#C/C(=C\c1ccc(O)c(O)c1)C(=O)c1ccc(O)c(O)c1`, for which the Potency entry was “inactive”.
With `CC(C)NC[C@@H](O)c1ccc(O)c(O)c1` the entry was “inactive”; with `Nc1ncnc2c1[nH]c(=S)n2C1OC(CO)C(O)C1O` (stereo not given), “inactive”.
On to `Nc1ccnc2c1ncn2[C@@H]1O[C@H](CO)[C@@H](O)[C@H]1O`, for which the Potency was 10 µM (active).
`OCCN1CCN(CCCN2c3ccccc3Sc3ccc(Cl)cc32)CC1`: the Potency entry was “inactive”.
With `CSc1nc(N)c2ncn([C@@H]3O[C@H](COP(=O)(O)OP(=O)(O)OP(=O)(O)O)[C@@H](O)[C@H]3O)c2n1` the entry was “inactive”.
With `COc1cc2nc(N3CCCN(C)CC3)nc(NC3CCNCC3)c2cc1OC`, the Potency entry is “inactive”.
On to `NC[C@@H]1O[C@H](C23CC4CC(CC(C4)C2)C3)Cc2c1ccc(O)c2O`, for which the Potency result is “inactive”.
With `COC(=O)[C@H]1[C@H]2C[C@H]3c4[nH]c5ccccc5c4CCN3C[C@H]2CC[C@@H]1O` the entry was “inactive”; with `C#CCN(C)CCCOc1ccc(Cl)cc1Cl`, “inactive”.
